From PubChem
SARS PLpro yeast – blocks SARS-CoV papain-like protease in a yeast assay | AID 485353 | Potency, µM (titrated, usually from 32.9 µM), for the others: at the top dose activity, positive = growth rescue, most hits filed as activators | actives 0.19% (n = 330,000) | S. cerevisiae expressing SARS-CoV PLpro, growth rescue; calls by dose curve; further: 0% is about no effect; nearly all actives have a fitted effect of over 55% in size
Vaccinia mCherry – inhibitors of vaccinia virus infection (mCherry reporter signal). actives 0.63% (n = 310,000). Potency, µM (doses to about 36.5 µM), inactives show at the highest dose activity change, negative = inhibition, most hits filed as inhibitors. Vaccinia virus mCherry reporter infection, fluorescence. AID 720579; calls by dose curve; tested in A549 cells; further: on the % scale 0 is the no-effect control and ±100 the full control effect; nearly all actives have a fitted effect of over 35% in size
AmpC detergent – blocks E. coli AmpC beta-lactamase in detergent assay; P00811; AmpC hydrolysis of nitrocefin, absorbance 480 nm, 0.01% Triton; Potency, µM (doses to about 114 µM), inactives show at the top dose activity change, negative = inhibition, actives largely listed as inhibitors; actives 0.041% (n = 370,000); AID 485294;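 further: 0% = no-compound wells and -100% = no-enzyme wells; nearly all actives have a fitted effect of over 25% in size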
Target sequence (P00811 whole entry, looked up): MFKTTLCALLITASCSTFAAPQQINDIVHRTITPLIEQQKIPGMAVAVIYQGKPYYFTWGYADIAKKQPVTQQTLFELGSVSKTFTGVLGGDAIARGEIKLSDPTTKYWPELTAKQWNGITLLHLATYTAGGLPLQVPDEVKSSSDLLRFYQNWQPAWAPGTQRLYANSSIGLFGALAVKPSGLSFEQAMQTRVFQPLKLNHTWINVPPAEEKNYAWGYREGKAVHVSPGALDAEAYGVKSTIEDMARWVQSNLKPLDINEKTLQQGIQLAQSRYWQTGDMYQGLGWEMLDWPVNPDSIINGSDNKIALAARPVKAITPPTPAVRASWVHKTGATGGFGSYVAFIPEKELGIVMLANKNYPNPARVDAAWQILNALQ
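AmpC (5.3 nM in the dispensed reagent) in 20 mM phosphate pH 7.0 with 0.01% (detergent screen) or 0.0001% Triton X-100 was preincubated with compounds for 15 min at room temperature. Nitrocefin was then added from an 800 uM solution, and hydrolysis was followed at 480 nm.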
AmpC inh no detg – blocks E. coli AmpC beta-lactamase in detergent-free assay. P00811. AmpC nitrocefin hydrolysis, absorbance 480 nm, 0.0001% Triton. Potency, µM (series often up to 57.1 µM), without a hit: top-dose activity change, negative = inhibition, usual class: inhibitors. actives 0.52% (n = 330,000). AID 485341;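 further: plate controls were no compound for no effect and no enzyme for full effect; nearly all actives have a fitted effect of over 20% in size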
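AmpC (5.3 nM in the dispensed reagent) in 20 mM phosphate pH 7.0 with 0.01% (detergent screen) or 0.0001% Triton X-100 was preincubated with compounds for 15 min at room temperature. Nitrocefin was then added from an 800 uM solution, and hydrolysis was followed at 480 nm.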
VACV Venus inh – vaccinia inhibition (Venus reporter); AID 720580; Potency, µM (highest dose often 36.5 µM), for inactives: at the highest dose activity change, negative = inhibition, usual class: inhibitors; actives 0.46% (n = 330,000); Vaccinia virus Venus reporter expression, fluorescence; calls by dose curve; tested in A549 cells; further: on the % scale 0 is the no-effect control and ±100 the full control effect; nearly all actives have a fitted effect of over 30% in size
* marks the source's active call; other numbers are inactive results; i = inactive; ? = inconclusive; . = not tested or not shown; ! = not active in a repeat; [ ] = dose if it differs, or a comment. Only some compounds are listed: those with a hit (about 1.3% of all), similar ones and a draw of the others. Unless noted, the call rests on the fitted dose curve; in most records, active means well fitted curve in the direction sought with a large enough effect; inconclusive means small, poorly fitted or top-dose-only effect, or another doubt; inactive means no such curve, though single readings can be large; an effect the other way counts as inactive or inconclusive. Potency means the concentration at half of the fitted maximal effect.

SMILES | SARS PLpro yeast | Vaccinia mCherry | AmpC detergent | AmpC inh no detg | VACV Venus inh
C/C(=N\Nc1ncnc2sc(C)c(C)c12)c1ccccn1 | -15.2% | 5.01µM* | 6.0% | 70.0% | -21.3%
CCN(CC)S(=O)(=O)c1cccc(NC(=O)COC(=O)c2n[nH]c(=O)c3ccccc23)c1 | 0.3% | i | -12.4% | 28.2µM* | -1.5%
C=CC[C@H](CC(=O)N(CCO)Cc1ccccc1)C(=O)N[C@H](COC(=O)[C@H](CC=C)CC(=O)OC(C)(C)C)Cc1c[nH]c2ccccc12 | 2.1% | -21.2% | . | 116.1% | -27.8%
CCOC(=O)c1ccc(N2CN(CC)CNC2=S)cc1 | 10µM* | i | -1.3% | -10.7% | -18.6%
Cc1cc2nc(C(C)(C)C)c(Cc3ccsc3)n2c(C)c1Br | . | 11.5% | . | . | 10.4%
CC(=O)N1CCN(CCS(=O)(=O)c2ccc(Br)cc2)CC1 | -2.9% | 17.8µM* | 0.1% | -16.7% | ?
O=C(CCN1C(=O)/C(=C/c2ccccc2Cl)SC1=S)NC1C=CS(=O)(=O)C1 (configuration not stated) | -4.9% | . | -4.0% | 28.2µM* | .
CC1CN(CCCCN2C(=O)c3ccccc3C2=O)CC(C)O1 (configuration not stated) | 1.1% | i | -12.2% | -2.1%[11.4 µM] | -13.5%
COc1ccc(CN2CCCC(n3cc(C(=O)N4CCCCC4)nn3)C2)c(OC)c1OC (configuration not stated) | . | -6.0% | . | . | -7.0%
O=C(Nc1ccc(Cl)cc1)N1CCN(c2ccc3nnc(-c4ccc(F)cc4)n3n2)CC1 | 2.6% | ? | -9.6% | 147.7% | 11.2µM*
NS(=O)(=O)c1ccc(CCNC(=O)c2ccc([N+](=O)[O-])s2)cc1 | -4.1% | 11.2µM* | -8.5% | -23.3% | ?
CCOC(=O)c1ccc(N=c2sc(C(=O)OC)cc(=O)n2-c2ccc(C(=O)OCC)cc2)cc1 | 1.7% | i | -10.6% | ? | -12.1%
Cc1cccc(NC(=O)Cn2nnc(C(=O)NCc3cccs3)c2N)c1 | . | -2.2% | 1.0% | . | -0.2%
COc1cc(-c2cnc3ccccc3c2)cc2c1OCCN(C(=O)CCn1nc(C)cc1C)C2 | . | -7.1% | . | . | -3.9%
C/C(CC(=O)Nc1ccc(Cl)c(C(F)(F)F)c1)=N\NC(N)=S | 0.0% | 17.8µM* | -2.4% | -22.5% | ?
COc1cc(/C=N/NC(=O)c2ccc(F)cc2)ccc1OC(=O)c1ccco1 | 9.0% | i | -1.9% | 10µM* | -16.6%
CCOc1ccc(NC(=O)N2CCC(n3nnc4ccccc43)CC2)cc1 | -0.7% | i | -6.9% | -14.6% | -11.5%
C=C(C)C1CC=C(C)/C(=N/NC(=S)Nc2ccccc2)C1 (configuration not stated) | 10µM* | i | -7.2% | -52.7% | -17.6%
Cc1cc(CN2CCCC(C(=O)Nc3cccc(-n4cccn4)c3)C2)cc(C)c1O (configuration not stated) | 0.2% | -11.3%[7.34 µM] | ? | -16.2% | -3.9%[7.34 µM]
CCCS(=O)(=O)c1nc(S(=O)(=O)c2ccc(C)cc2)c(N(C)Cc2ccccc2)s1 | . | i | 19.0% | . | -14.7%
Cc1ccc(NC(=O)Cn2c(/C=C/c3ccccc3)nc3ccccc32)cc1C | -26.4% | . | 3.6% | 8.91µM* | .
COc1ccc(C(=O)NCC2Cc3cccc(-c4cncnc4)c3O2)c(OC)c1OC (configuration not stated) | . | -23.8% | . | . | -18.2%
O=C(NCC1CCCO1)/C(=C\c1cccc([N+](=O)[O-])c1)NC(=O)c1ccccc1 (configuration not stated) | 1.5% | -10.1% | 2.4% | -13.0% | -5.1%
O=C(NCCc1nnc2n1CCN(Cc1ccccn1)CC2)c1ccc(F)cc1 | . | -8.5% | . | . | -6.0%
COc1ccc(NC(=O)NCc2c(-n3cccc3)sc3c2CCCC3)c(OC)c1 | . | -18.6% | 21.3% | . | -18.0%
SMILES | SARS PLpro yeast | Vaccinia mCherry | AmpC detergent | AmpC inh no detg | VACV Venus inh
CCN(CC)C(=O)CSC(Nc1ccc(F)cc1)=C(C#N)C#N | 0.6% | i | 2.0% | 14.1µM* | 39.6%
CCCN1CC23C=CC(O2)C(C(=O)O)C3C1=O (configuration not stated) | -0.9% | -7.6% | ? | 35.5µM* | -0.6%
CCc1cccc(NC(=O)c2ccc3c(=O)n4nc(Nc5ccccc5OC)sc4nc3c2)c1 | . | 3.98µM* | -8.1% | . | 3.98µM*
O=C(CC1S/C(=N/N=C/c2c[nH]c3ccccc23)NC1=O)Nc1ccccc1 (configuration not stated) | 15.1% | 0.9% | -2.8% | 25.1µM* | 9.4%
CCc1cccc(OCC(=O)Nc2ccc(S(=O)(=O)Nc3ccccn3)cc2)c1 | 0.7% | -3.8% | -5.5% | 10µM* | -18.4%
O=C(Nc1cccc(-n2cccn2)c1)C1CCCN(Cc2cc3ccccc3[nH]2)C1 (configuration not stated) | -3.5% | 12.6µM* | ? | -12.1% | -28.0%
Cc1cccc(CNC(=O)c2c3n(c(C)cc2=O)-c2ccccc2SC(c2sccc2C)C3)n1 (configuration not stated) | . | -1.8% | . | . | 11.6%
COc1ccc(-c2nc(C#N)c(NCc3cccnc3)o2)cc1OC | -4.2% | . | 4.6% | -10.1% | .
COc1ccccc1N1CC(O)=C(c2nc3ccccc3c(=O)[nH]2)C1=N | -2.4% | 5.62µM* | ? | -27.1% | ?
CN(C)S(=O)(=O)c1cccc(NC(=O)c2ccc(S(=O)(=O)N3CCCCC3)cc2)c1 | 4.3% | ? | ? | -34.4% | -26.7%
O=C(N=C1SCC(=O)N1c1ccccc1Cl)c1ccco1 | -4.8% | . | ? | -31.8% | .
CCOC(=O)c1c(-c2ccccc2)csc1NC(=O)c1cc(-c2ccc(Br)cc2)on1 | . | -10.1% | 14.8% | . | -10.1%
Cc1nc(CS(=O)(=O)c2ccccc2)cc(Sc2ccc(Cl)cc2)n1 | 0.4% | . | 0.4% | 3.98µM* | -7.1%
COCCNc1nc(NCCN2CCNC2=O)c2sccc2n1 | . | i | . | . | -7.6%
Cc1ccc(-c2nc(C)sc2CC(=O)Nc2nnc(C)s2)cc1 | 2.6% | -12.8% | -4.6% | -25.8% | -8.0%
Cc1ccc(CNC(=O)c2c(Nc3ccccc3C)sc(C(=O)c3ccc(F)cc3)c2N)cc1 | . | 11.2µM* | -2.1% | . | ?
COc1ccc(/C=C2\Cc3ccccc3C2=O)cc1OC | -0.6% | -9.5% | -11.8% | 68.8% | -18.0%
O=c1[nH]c(=O)n([C@H]2C[C@@H](O)[C@@H](CO)O2)cc1F | . | 3.55µM* | . | . | 14.1µM*
CC(C)c1ccc(NC(=O)CN2C(=O)COc3ccc(S(=O)(=O)Nc4ccccc4)cc32)cc1 | . | -7.6% | 2.6% | . | -5.6%
O=c1c2ccccc2c(-c2ccc(O)cc2)nn1-c1cccc(C(F)(F)F)c1 | -87.5% | ? | 1.7% | 17.8µM* | 11.2µM*
CC1CN(CN2C(=O)c3ccccc3C2=O)CC(C)O1 (configuration not stated) | -0.1% | . | 9.7% | 5.62µM* | .
Cc1cc(C)c2cc(C#N)c(NCCCN)nc2c1 | . | -24.0% | . | . | -15.7%
CCc1cc(C(=O)NCC2Cc3cccc(-c4ccc(C(=O)OC)cn4)c3O2)no1 (configuration not stated) | . | -14.6% | . | . | -2.3%
